# Screening data deposited in PubChem BioAssay by Broad Institute.
# In the library only some 4% were active in any assay of this set; here they are far more common.
# Wnt act: activators of Wnt/beta-catenin signaling | Wnt/beta-catenin reporter cell assay, activator, plate reader | activation, % at 9.35 µM | hit rate 1.2% among 300,000; in the data active = activation above about 30%, passing the limit was not always enough; inconclusive = no clear call, values can overlap the other calls;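 note: 0% = neutral control wells and 100% = positive control wells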
# TRPM1 prom inh: inhibitors of MITF-driven TRPM1 promoter in melanoma cells. SK-MEL-5 TRPM1 promoter luciferase, 24 h. inhibition, % at 12.5 µM. hit rate 0.83% among 330,000;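 active = mean inhibition across replicates of 60% or more, whatever share of single replicates reaches that level; inconclusive = some that reach 60%, reason not given; inactive = mean inhibition across replicates below 60%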
# EBV LMP1 NFkB: inhibitors of Epstein-Barr LMP1-induced NF-kappaB reporter | LMP1-induced NF-kappaB luciferase reporter cells, luminescence | inhibition, % at 12.5 µM | hit rate 0.69% among 350,000 | AID 504558; in the data active = inhibition above about 41%; inconclusive = no clear call, values can overlap the other calls;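 note: 0% = neutral control wells and 100% = reference inhibitor control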
# esBAF inh: inhibitors of esBAF chromatin remodeling in mouse ES cells. Bmi1-luciferase knock-in reporter, 24 h; 100% = twice the neutral-well signal. reporter increase, % at 12.5 µM. hit rate 2% among 350,000; in the data active = activation above about 40%; inconclusive = no clear call, values can overlap the other calls;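 note: 0% = median of the plate's neutral control wells and 100% = double that signal; a rise in the Bmi1 reporter signal indicates esBAF inhibition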
# C2C12 statin: suppressors of simvastatin-induced myotoxicity in C2C12 myotubes; rescue of ATP level, % at 7.49 µM; hit rate 0.78% among 330,000; ATP luminescence, 48 h; scaled: DMSO 0, geranylgeraniol control 100;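 active = mean ATP rescue above about 67%, or every replicate alone reaching that limit, limit read from the data, passing the limit was not always enough; inconclusive = no clear call, values can overlap the other calls; inactive = mean under the limit and some replicate under it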;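 note: myotubes were challenged with 10 µM simvastatin during compound exposure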
# MITF act: activators of MITF-driven TRPM1 promoter activity in SK-MEL-5 cells; SK-MEL-5 TRPM1-promoter luciferase, 24 h; % of positive control, neutral wells = 0; hit rate 0.75% among 300,000; activation, % at 12.5 µM;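 active = mean activation of at least 80% with every replicate also reaching 80%; inconclusive = mean reaches 80% but some replicate falls short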;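 note: 0% = neutral control wells and 100% = parthenolide positive control wells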
# Active calls of the source: *; ? = inconclusive; / = no result shown.
SMILES,Wnt act,TRPM1 prom inh,EBV LMP1 NFkB,esBAF inh,C2C12 statin,MITF act
C[C@H]1CCC[C@H](O)CCCCCc2cc(O)cc(O)c2C(=O)O1,-3,-3,-7,18,4,3
Cc1ccccc1-[n+]1c(-c2ccccc2)cc(-c2ccccc2)cc1-c1ccccc1,-16,90*,?,-72,-180,-87
CCc1sc(C(=O)N2CCC3(CC2)OCCO3)cc1Br,/,-4,-1,2,7,2
CN(C)C(=O)Oc1noc2cc(Cl)ccc12,4,-9,-1,/,/,/
COc1ccc2c(c1OC)CN1CCc3cc4c(cc3[C@H]1C2)OCO4,/,-10,-6,-15,9,10
COc1cccc(C2C([N+](=O)[O-])=C(N)Oc3c2c(=O)oc2ccccc32)c1 (stereo not given),1,-4,-8,-1,-4,/
Cc1nc2ccccc2c(=O)n1-c1ccc(C(=O)O)cc1,1,-10,-1,-3,-50,12
O=C1/C(=C\c2ccccc2)C2OCC=C3CN4CCC56c7ccccc7N1C5C2C3CC46 (stereo not given),-1,10,10,6,137*,-4
Cc1cccc(N=Nc2ccc(N(C)C)cc2)c1,49*,-57,-30,2,2,56
CC(=O)OC(C)(C)/C=C/C(=O)[C@](C)(O)C1[C@H](O)C[C@@]2(C)C3CC=C4C(C[C@H](O)C(=O)C4(C)C)[C@]3(C)C(=O)C[C@]12C (stereo not given in full),/,91*,43*,-1,13,-90
O=C1C(=O)c2ccccc2-c2ccccc21,-24,110*,86*,?,-239,-110
C=CCn1c(O)c(C(CC)=Nc2ccccc2NC(C)=O)c(=O)[nH]c1=O,/,5,6,3,-3,/
O=C1C(=O)N(c2ccccc2)P(=O)(N(CCCl)CCCl)N1c1ccccc1,37*,-91,-24,27,4,99*
CN(C)C(=O)Oc1c(Cl)cc(Cl)c2cccnc12,48*,-1,5,-8,5,-2
Cc1cc(N(CCCl)CCCl)ccc1/C=N/NC(=O)c1ccco1,25,-21,53*,33,1,18
COC(=O)C1=C(c2cccc(OCc3ccccc3)c2)C[C@@H]2CC[C@H]1N2C(=O)NCc1cccc(F)c1,-5,8,10,5,-3,-11
Nc1ccc([As](=O)(O)O)cc1,0,-3,6,4,-4,4
O=C(CCCc1ccc(N(CCCl)CCCl)cc1)NCc1ccccc1,-5,/,42*,-22,-7,/
COc1ccc(-n2nnnc2C(CCSC)N2CCC3(CC2)C(=O)NCN3c2ccccc2)cc1 (stereo not given),-1,/,/,0,-9,/
COc1ccc(Oc2cc(NC(=O)c3nn(C)cc3[N+](=O)[O-])cc([N+](=O)[O-])c2)cc1,-13,81*,-5,-3,97*,-81
CCCOC(=O)c1ccc(-[n+]2c(-c3ccccc3)cc(-c3ccccc3)cc2-c2ccccc2)cc1,-24,64*,32,-34,-40,-61
CNc1ccc2nc3ccccc3[n+](C)c2c1,0,72*,4,-46,-14,-69
CCCCC(=O)N/N=C/c1c(O)n(CCc2ccccc2)c(=O)[nH]c1=O,0,/,/,/,/,/
O=c1cc(C2CCNCC2)[nH][nH]1,/,2,-3,-4,-16,-2
COC(=O)C1=C(c2ccc(-c3ccccc3)c(F)c2)C[C@@H]2CC[C@H]1N2C(=O)N1CCC(O)CC1,-3,17,18,-3,15,-17
SMILES,Wnt act,TRPM1 prom inh,EBV LMP1 NFkB,esBAF inh,C2C12 statin,MITF act
O=C1NC(=O)C2(CCN(S(=O)(=O)c3ccccc3)CC2)C(=O)N1,-5,-7,-10,-1,-4,5
C=Cc1cc(OC)c2c(c1)c(=O)oc1c2cc(OC)c2c(O)ccc(C3OC(C)C(O)C(C)(O)C3O)c21 (stereo not given),-8,78*,88*,/,/,-77
Cc1oc2ccc(OC(=O)N(C)C)cc2c1C(=O)OC(C)C,0,-13,2,/,/,/
CC(C)NC(=O)N1[C@@H]2c3ccc(-c4cccc(C(=O)N(C)C)c4)c(=O)n3C[C@H]1[C@H](CO)[C@H]2C(=O)O,/,/,/,-2,-9,/
CCOC(=O)c1c(N)n(CCCOC(=O)c2ccco2)c2nc3ccccc3nc12,-1,89*,-1,6,8,/
CC(N)C(=O)NC1C2C(=C(O)CC(O)C2O)C(=O)OC1(C)C(Cl)Cl (stereo not given),-6,66*,85*,/,/,/
O=c1[nH]c2ccccc2n1C1CCN(C(c2nnnn2C2CCCC2)C2CC2)CC1 (stereo not given),-1,/,/,0,2,/
CCOC(=O)C(O)(c1ccc(NC(=O)c2ccc(Cl)c(Cl)c2)cc1)C(F)(F)F (stereo not given),0,2,-15,2,-33,/
CCC(=NCc1cccnc1)c1c(O)n(-c2ccccc2C)c(=O)[nH]c1=O,3,6,11,/,/,/
Cc1ccc(OP(=O)(Nc2cccc(C)c2)Oc2ccc(C)cc2)cc1,-1,7,-5,-3,17,-8
Brc1ccc(-[n+]2c(-c3ccccc3)cc(-c3ccccc3)cc2-c2ccccc2)cc1,-18,70*,17,-50,-115,-69
CCC1CN2CCc3cc(OC)c(OC)cc3C2CC1CC1NCCc2c1[nH]c1ccc(O)cc21 (stereo not given),-10,97*,83*,/,/,/
C=CCN1C(=O)NC(=O)/C(=C/C=C/c2ccccc2)C1=O,3,94*,-20,7,11,-94
O=C(O)c1ccc(-[n+]2c(-c3ccccc3)cc(-c3ccccc3)cc2-c2ccccc2)cc1,-2,-9,-4,-16,7,7
CCOC(=O)[C@]12Cc3cc(N(C)C)ccc3[C@H]1N(Cc1ccccc1)C(=O)c1ccccc12,0,-2,-24,3,95*,3
CC1CCOC(=O)C=CC=CC(=O)OC2CC3OC4C5OC5(C)C(O)CC4(COC(=O)C1O)C2(C)C31CO1 (stereo not given),-26,80*,87*,/,/,/
COC(=O)C1=C(c2ccc(-c3ccccc3)c(F)c2)C[C@@H]2CC[C@H]1N2C(=O)N1CCC(C)CC1,-3,10,45*,-10,7,-9
CN1CCC(N(C)c2ncnc3ccc(Br)cc23)CC1,/,0,7,-2,83*,2
CNC(=S)N1CCN(CCN=Cc2c(O)n(-c3ccc(C)cc3)c(=S)[nH]c2=O)CC1,-1,-4,1,-2,2,2
CC(C)n1nnnc1CN1CCN(C)CC1,/,11,7,-7,99*,-4
